Experimental data taken from PubChem BioAssay (NCATS).
Unmarked numbers belong to inactive results. Inconclusive results are not listed. A call without a number means that no potency is given here. Active and inactive are the calls of the source. The call rests on the fitted dose curve; in most records, active means well fitted curve in the direction sought with a large enough effect; inconclusive means small, poorly fitted or top-dose-only effect, or another doubt; inactive means no such curve, though single readings can be large; an effect the other way counts as inactive or inconclusive. Peptide text beside a SMILES is read from it. * marks the point of attachment. Octanoyl = CCCCCCCC(=O)*

Assays:
[1] = tested on: Zika virus NS2B-NS3 protease (linked construct); test: Primary screen NINDS Rhodamine qHTS for Zika virus inhibitors (AID 1347160); further: nearly all actives have a fitted effect of over 55% in size; further: potency means the concentration at half of the fitted maximal effect
Outline: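 Percent inhibition, normalized to uninhibited and enzyme-free controls, is fitted to a 4-parameter Hill equation. Fluorescence change comes from a 15-min cleavage of 1.5 microM bis-peptide Rhodamine110 substrate by 25 nM linked NS2B-NS3 at room temperature.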

[2] = OV-KATE Cancer Cell Toxicity qHTS against the NCATS CANVASS Library (AID 1347345)
Outline: (§1)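 Viability was assessed by adding CellTiter-Glo reagent to treated cultures and reading luminescence after 15min at room temperature. Treatment lasted 72 h at 37 degrees C/5% CO2, using an 11-point series on 1000 cells/well.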

[3] = HPAF-II Cancer Cell Toxicity qHTS against the NCATS CANVASS Library (AID 1347346); further: series mostly up to about 38 µM; nearly all actives have a fitted effect of over 55% in size
Outline: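 HPAF-II cells at 1000 cells/well were treated with an 11-point concentration series for 72 hours at 37 degrees C. Viability read by CellTiter-Glo luminescence.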

[4] = UWB1.289 Cancer Cell Toxicity qHTS against the NCATS CANVASS Library (AID 1347347); further: nearly all actives have a fitted effect of over 60% in size
Outline: as §1

[5] = OV-SAHO Cancer Cell Toxicity qHTS against the NCATS CANVASS Library (AID 1347348); further: series mostly up to about 38 µM; nearly all actives have a fitted effect of over 55% in size
Outline: as §1

[6] = Panc-1005 Cancer Cell Toxicity qHTS against the NCATS CANVASS Library (AID 1347349); further: series mostly up to about 38 µM; nearly all actives have a fitted effect of over 60% in size
Outline: as §1

[7] = SW1088 Cancer Cell Toxicity qHTS against the NCATS CANVASS Library (AID 1347350); further: nearly all actives have a fitted effect of over 75% in size
Outline: as §1

[8] = COV-362 Cancer Cell Toxicity qHTS against the NCATS CANVASS Library (AID 1347352); further: series mostly up to about 38 µM
Outline: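 Cells at 1000/well were given compound 4 h after plating in an 11-point series. Viability was read by CellTiter-Glo luminescence after 72 h at 37 degrees C.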

[9] = HEK293 18hr Apoptosis Induction qHTS against the NCATS CANVASS Library (AID 1347357)
Outline: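 Luminescent caspase-3/7 signal is measured in HEK293 cells exposed for 18 hours to an 11-point concentration series; doxorubicin serves as the plate control.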

[10] = HEK293 24hr Apoptosis Induction qHTS against the NCATS CANVASS Library (AID 1347359)
Outline: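 Caspase-3/7 activation measured as luminescence from the DEVD-based Caspase-Glo reagent, 15 min at room temperature, following 24-hour compound treatment of HEK293 cells.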

[11] = KB-3-1 Cancer Cell Toxicity qHTS against the NCATS CANVASS Library (AID 1347366); further: nearly all actives have a fitted effect of over 75% in size
Outline: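 Seed KB-3-1 cells at 500/well in DMEM with 10% FBS, add compounds, incubate 72 hr at 37C and 5% CO2, then add CellTiter-Glo and read luminescence after 10 minutes.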

[12] = qHTS for ATAD5 Agonist screened against the NCATS CANVASS Library (AID 1347367);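 further: luciferase reporter driven by ATAD5 which rises upon DNA damage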
Outline: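 Step one plated reporter cells and let them acclimate 5hr. Step two pinned compounds with MMS as positive and 0.46% DMSO as negative control. After 16hr incubation, fluorescence viability then luminescence were read.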

[13] = MCF7 Cancer Cell Toxicity qHTS against the NCATS CANVASS Library (AID 1347369)
Outline: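 Cytotoxicity is measured by ATP content: MCF7 cells at 500 per well receive an 11-point compound series and, after 72 hr at 37C, are lysed with CellTiterGlo for luminescence.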

[14] = J3T Cancer Cell Toxicity qHTS against the NCATS CANVASS Library (AID 1347371)
Outline: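 J3T dog glioma cells, 500 per well, treated 72 h at 37C with compounds (11-point qHTS); viability from ATP content by CellTiterGlo luminescence; bortezomib titration as control.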

[15] = target: Nuclear receptor subfamily 1 group I member 3 (Homo sapiens) (UniProt Q14994); test: qHTS for Constitutive Androstane Receptor (CAR) Agonist screened against the NCATS CANVASS Library (AID 1347373);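 further: every well also contained 1.5 µM PK11195 alongside the test compound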
Nuclear receptor subfamily 1 group I member 3 (Homo sapiens), sequence (Q14994 whole entry, looked up): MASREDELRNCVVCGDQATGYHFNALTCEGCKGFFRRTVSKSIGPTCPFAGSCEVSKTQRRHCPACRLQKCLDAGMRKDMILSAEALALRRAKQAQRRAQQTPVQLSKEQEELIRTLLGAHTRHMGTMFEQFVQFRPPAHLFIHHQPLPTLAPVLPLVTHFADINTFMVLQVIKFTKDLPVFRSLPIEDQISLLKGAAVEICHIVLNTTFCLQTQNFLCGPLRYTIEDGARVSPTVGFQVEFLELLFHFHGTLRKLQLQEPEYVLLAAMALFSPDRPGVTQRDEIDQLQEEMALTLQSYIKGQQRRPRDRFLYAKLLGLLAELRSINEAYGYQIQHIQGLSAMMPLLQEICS
Outline: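 HepG2 cells stably carrying hCAR and a CYP2B6-2.2kb luciferase reporter, treated 24hr at 37C with compounds plus 1.5uM PK11195; activation by ONE-Glo luminescence, viability by CellTiter-Fluor.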

[16] = 10-beta competent E. coli microbial cell viability qHTS against the NCATS CANVASS Library (AID 1347376); further: series mostly up to about 46 µM
Outline: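 10-beta competent E. coli (0.2 OD) were exposed overnight at 37C to compounds in an 11-point series. Viability was read as ATP-dependent BacTiter-Glo luminescence after 20 min at room temperature.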

[17] = qHTS for Inflammasome Signaling Inhibitors: IL-1-beta AlphaLISA screen against the NCATS CANVASS Library (AID 1347379);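 further: human THP-1 cells primed with LPS then triggered with ATP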
Outline: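 THP-1 cells pretreated 1 hr with compound (up to 57.5 uM final), then stimulated with LPS (250 ng/mL final) and ATP (1.25 mM final). Secreted IL-1B measured by AlphaLISA after 16 hr; glyburide as positive control.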

[18] = Inflammasome Signaling qHTS Counterscreen: IL-1-beta AlphaLISA counterscreen against the NCATS CANVASS Library (AID 1347381);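 further: cell-free check with purified IL-1β in medium and no THP-1 cells; series mostly up to about 57 µM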
Outline: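 Cell-free interference check: compounds added to medium spiked with 4 pg purified IL-1β. Anti-IL-1β acceptor beads (6 ug/mL) with 0.6 nM biotinylated antibody added for 1 h at RT, then streptavidin donor beads (24 ug/mL) for 30 min in the dark. AlphaLISA read at 680/615 nm.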

[19] = Vero-766 cells viability qHTS against the NCATS CANVASS Library: Counterscreen for Zika virus inhibition assay (AID 1347394); further: series mostly up to about 46 µM; nearly all actives have a fitted effect of over 60% in size
Outline: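 This cytotoxicity counterscreen uses African green monkey Vero 766 cells in the absence of Zika virus. Compounds are incubated with cells for 72 h, and ATP-based luminescence reports viability.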

[20] = Viability qHTS for inhibitors of the SERCaMP assay screened against the NCATS CANVASS Library (AID 1347400); further: series mostly up to about 92 µM; nearly all actives have a fitted effect of over 70% in size
Outline: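 SH-SY5Y-GLuc SERCaMP MJH297-derived cells, 1000/well, plated 4 h, then exposed to compounds in an 11-point qHTS series for 48 h at 37C. Viability read as CellTiter-Glo luminescence.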

Compound | Potency [1] | Potency [2] | Potency [3] | Potency [4] | Potency [5] | Potency [6] | Potency [7] | Potency [8] | Potency [9] | Potency [10] | Potency [11] | Potency [12] | Potency [13] | Potency [14] | outcome [15] | outcome [16] | Potency [17] | outcome [18] | Potency [19] | Potency [20]
C=C1C[C@@]23C=CC(=O)[C@@](C)(CCC(=O)Nc4c(O)ccc(C(=O)O)c4O)C2C[C@@H]1CC3 (stereo not given in full) | 27.7 µM (active) | inactive | inactive | inactive | inactive | inactive | inactive | inactive | inactive | inactive | inactive | inactive | inactive | inactive | inactive | inactive | inactive | inactive | inactive | inactive
CC(=O)O[C@H]1CC[C@@]2(C)C(CC[C@]3(C)C2CC=C2C4CC(C)(C)CC[C@]4(C)CC[C@]23C)C1(C)C (stereo not given in full) | inactive | inactive | inactive | inactive | inactive | inactive | inactive | inactive | inactive | inactive | inactive | inactive | inactive | inactive | inactive | inactive | inactive | inactive | inactive | inactive
CS/C=C/C(N)=O | inactive | inactive | inactive | inactive | inactive | inactive | inactive | inactive | inactive | inactive | inactive | inactive | inactive | inactive | inactive | inactive | inactive | inactive | inactive | inactive
Cc1cc(O)cc2oc(C[C@H](C)O)cc(=O)c12 | 44 µM (active) | inactive | inactive | inactive | inactive | inactive | inactive | inactive | inactive | inactive | inactive | inactive | inactive | inactive | inactive | inactive | inactive | inactive | inactive | inactive
CCCCCCCC(=O)N[C@@H](CC(C)C)C(=O)N[C@H](C=O)CCC(=O)O (Octanoyl-Leu-Glu-aldehyde) | 39.2 µM (active) | inactive | inactive | inactive | inactive | inactive | inactive | inactive | inactive | inactive | inactive | inactive | inactive | inactive | inactive | inactive | inactive | inactive | inactive | inactive
O=C(O)CC1OCc2c(O)cccc21 (stereo not given) | inactive | inactive | inactive | inactive | inactive | inactive | inactive | inactive | inactive | inactive | inactive | inactive | inactive | inactive | inactive | inactive | inactive | inactive | inactive | inactive
COc1cc(/C=C2/C(=O)N(c3ccc(O)cc3C(=O)O)[C@H](c3ccc(O)c(OC)c3)C2C(=O)Nc2ccc(O)cc2C(=O)O)ccc1O (stereo not given in full) | 6.97 µM (active) | inactive | inactive | inactive | inactive | inactive | inactive | inactive | inactive | inactive | inactive | inactive | inactive | inactive | inactive | inactive | inactive | inactive | inactive | inactive
C[C@@H]1O[C@H](c2c(O)cc(O)c3c(=O)cc(-c4ccc(O)cc4)oc23)[C@H](O)[C@H](O)[C@H]1O | 34.9 µM (active) | inactive | inactive | inactive | inactive | inactive | inactive | inactive | inactive | inactive | inactive | inactive | inactive | inactive | inactive | inactive | inactive | inactive | inactive | inactive
C/C=C/C[C@@H](C)[C@@H](O)[C@H]1C(=O)N[C@@H](CC)C(=O)N(C)CC(=O)N(C)[C@@H](CC(C)C)C(=O)N[C@@H](C(C)C)C(=O)N(C)[C@@H](CC(C)C)C(=O)N[C@@H](C)C(=O)N[C@H](C)C(=O)N(C)[C@@H](CC(C)C)C(=O)N(C)[C@@H](CC(C)C)C(=O)N(C)[C@H](C(C)C)C(=O)N1C | inactive |  |  |  |  |  |  |  |  |  |  |  |  |  |  |  |  |  |  | 
C[C@@]12C[C@@H](C[C@H]3C(=O)O[C@@H](c4ccoc4)[C@H](OC(=O)c4ccccc4)[C@@H]31)OC2=O | inactive | inactive | inactive | inactive | inactive | inactive | inactive | inactive | inactive | inactive | inactive | inactive | inactive | inactive | inactive | inactive | inactive | inactive |  | inactive
C/C=C/C=C/C1(O)C2C=C3C(=O)CC45C(=O)C(O)=C(C)C(=O)C4C1C1(C(=O)C(O)=C(C)C(=O)C351)C2C (stereo not given) | 39.2 µM (active) | inactive | inactive | inactive | inactive | inactive | inactive | inactive | inactive | inactive | inactive | inactive | inactive | inactive | inactive | inactive | inactive | inactive | inactive | inactive
